The source of these data is ChEMBL document CHEMBL3988442, “University of Dundee, Small-Polar-MMV Screening Library” (2021).

For some of these results: Potency and affinity values are given separately.

Design in all cases: scale not given: direction of the effect not stated beside the values
Test [1] deals with Protein translocase subunit SecA (Escherichia coli (strain K12)) (UniProt P10408). Briefly: Assay to Identify E. coli SecA ATPase Inhibitors. The test is classed as functional. The conditions noted are these: 30 µM.
Test [2] deals with T1, Ubiquitin-activating enzyme e1, putative (Leishmania donovani (strain BPK282A1)) (UniProt E9BSI1).
T1 sequence (whole entry): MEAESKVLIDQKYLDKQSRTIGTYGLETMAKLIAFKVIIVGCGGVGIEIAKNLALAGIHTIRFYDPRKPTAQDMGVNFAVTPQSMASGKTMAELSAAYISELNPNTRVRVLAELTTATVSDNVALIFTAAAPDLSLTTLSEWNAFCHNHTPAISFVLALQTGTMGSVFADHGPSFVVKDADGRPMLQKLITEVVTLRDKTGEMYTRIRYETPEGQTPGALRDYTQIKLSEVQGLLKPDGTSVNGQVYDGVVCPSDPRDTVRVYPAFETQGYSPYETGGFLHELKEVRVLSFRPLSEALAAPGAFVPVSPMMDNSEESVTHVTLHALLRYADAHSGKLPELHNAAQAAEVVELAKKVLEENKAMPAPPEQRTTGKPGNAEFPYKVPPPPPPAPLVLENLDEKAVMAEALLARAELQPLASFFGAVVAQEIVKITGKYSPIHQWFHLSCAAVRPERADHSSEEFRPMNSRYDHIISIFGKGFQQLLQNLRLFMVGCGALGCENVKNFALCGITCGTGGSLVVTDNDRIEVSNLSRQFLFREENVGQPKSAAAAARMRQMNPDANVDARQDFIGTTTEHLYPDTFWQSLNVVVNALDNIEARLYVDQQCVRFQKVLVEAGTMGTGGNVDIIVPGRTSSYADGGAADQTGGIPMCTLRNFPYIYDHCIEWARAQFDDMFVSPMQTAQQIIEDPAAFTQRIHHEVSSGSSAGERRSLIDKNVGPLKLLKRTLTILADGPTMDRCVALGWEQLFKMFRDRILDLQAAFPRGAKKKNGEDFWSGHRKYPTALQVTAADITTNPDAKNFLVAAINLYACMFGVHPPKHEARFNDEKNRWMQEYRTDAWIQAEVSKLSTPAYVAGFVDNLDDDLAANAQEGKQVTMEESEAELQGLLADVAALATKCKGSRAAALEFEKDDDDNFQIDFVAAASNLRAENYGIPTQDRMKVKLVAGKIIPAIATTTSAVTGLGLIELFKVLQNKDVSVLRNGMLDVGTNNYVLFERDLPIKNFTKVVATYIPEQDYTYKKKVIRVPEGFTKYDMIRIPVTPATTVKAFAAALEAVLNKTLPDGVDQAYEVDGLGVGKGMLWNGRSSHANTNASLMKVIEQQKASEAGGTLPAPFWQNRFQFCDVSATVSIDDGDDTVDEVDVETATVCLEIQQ
Briefly: Leishmania donovani Ubiquitin Activating Enzyme (LdE1). The format is functional. Particulars: 30 µM.

Test [3] deals with AMP-activated protein kinase, AMPK (Homo sapiens) (UniProt P54646+O43741+P54619+Q9UGJ0+Q9Y478+Q13131+Q9UGI9). Put plainly: AMP-dependent Kinase enzyme assay. An in vitro enzyme assay that detects ADP turnover that is directly proportional to AMPK activity. This uses naive AMPK that is activated during the assay with MK-8722. The format is functional. The conditions noted are these: 30 µM.

In test [4] the target is Sialic acid-binding Ig-like lectin 9 (Homo sapiens) (UniProt Q9Y336). Briefly: Hs-Siglec9 ALPHAscreen SOP 20170721. The conditions noted are these: 10 µM. (Alpha assays give light when donor and acceptor beads are brought close together.)
Another test deals with Trypanosoma cruzi. Briefly: Trypanosoma cruzi phosphomannomutase and mannose-1-phosphate guanylyltransferase assay. The format is functional. Particulars: 10 µM.
The target of test [5] is T2, Arginase-2, mitochondrial (Homo sapiens) (UniProt P78540).
T2 sequence (whole entry): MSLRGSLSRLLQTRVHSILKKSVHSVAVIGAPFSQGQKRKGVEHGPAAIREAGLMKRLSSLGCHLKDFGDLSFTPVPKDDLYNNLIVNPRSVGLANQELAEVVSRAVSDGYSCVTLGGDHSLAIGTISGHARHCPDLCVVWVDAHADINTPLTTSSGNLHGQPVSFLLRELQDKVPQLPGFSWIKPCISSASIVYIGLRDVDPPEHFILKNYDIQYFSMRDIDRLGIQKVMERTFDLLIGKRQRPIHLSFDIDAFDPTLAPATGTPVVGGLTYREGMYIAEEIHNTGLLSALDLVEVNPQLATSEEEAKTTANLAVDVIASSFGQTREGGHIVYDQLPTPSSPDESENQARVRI
Put plainly: in vitro enzyme assay to detect the production of urea directly proportional to the activity of Arginase II. Further: in the data most compounds retested in dose-response had high values. The test is classed as functional. Particulars: 33.3 µM.

For test [6], the target named is T3, Proteasome subunit beta (Trypanosoma cruzi) (UniProt O96673).
T3 sequence (whole entry): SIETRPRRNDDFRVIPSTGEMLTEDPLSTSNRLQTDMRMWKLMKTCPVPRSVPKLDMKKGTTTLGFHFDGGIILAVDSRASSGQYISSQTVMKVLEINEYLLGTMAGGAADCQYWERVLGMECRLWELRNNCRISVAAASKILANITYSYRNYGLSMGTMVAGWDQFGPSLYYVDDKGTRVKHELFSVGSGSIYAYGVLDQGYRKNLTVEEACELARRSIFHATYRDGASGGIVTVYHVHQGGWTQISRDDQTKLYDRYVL
Put plainly: Trypanosoma cruzi proteasome chymotrypsin-like activity (TcProtChymo) assay. Further: in the data most compounds retested in dose-response had high values. The format is functional. The conditions noted are these: 9.37 µM.

A further test is filed under the species Homo sapiens. Briefly: To identify inhibition of the IFN signalling (Jak-Stat) pathway via expression of an eGFP reporter gene under the control of an IFN-stimulated response element (ISRE) containing MxA promoter. The test is classed as functional. The conditions noted are these: 30 µM. (In general: Reporter assays use an easily measured gene product as a stand-in for the process of interest.)

Test [7] concerns the target T4, Tyrosyl-tRNA synthetase, putative (Trypanosoma cruzi (strain CL Brener)) (UniProt Q4DSP6).
T4 sequence (whole entry): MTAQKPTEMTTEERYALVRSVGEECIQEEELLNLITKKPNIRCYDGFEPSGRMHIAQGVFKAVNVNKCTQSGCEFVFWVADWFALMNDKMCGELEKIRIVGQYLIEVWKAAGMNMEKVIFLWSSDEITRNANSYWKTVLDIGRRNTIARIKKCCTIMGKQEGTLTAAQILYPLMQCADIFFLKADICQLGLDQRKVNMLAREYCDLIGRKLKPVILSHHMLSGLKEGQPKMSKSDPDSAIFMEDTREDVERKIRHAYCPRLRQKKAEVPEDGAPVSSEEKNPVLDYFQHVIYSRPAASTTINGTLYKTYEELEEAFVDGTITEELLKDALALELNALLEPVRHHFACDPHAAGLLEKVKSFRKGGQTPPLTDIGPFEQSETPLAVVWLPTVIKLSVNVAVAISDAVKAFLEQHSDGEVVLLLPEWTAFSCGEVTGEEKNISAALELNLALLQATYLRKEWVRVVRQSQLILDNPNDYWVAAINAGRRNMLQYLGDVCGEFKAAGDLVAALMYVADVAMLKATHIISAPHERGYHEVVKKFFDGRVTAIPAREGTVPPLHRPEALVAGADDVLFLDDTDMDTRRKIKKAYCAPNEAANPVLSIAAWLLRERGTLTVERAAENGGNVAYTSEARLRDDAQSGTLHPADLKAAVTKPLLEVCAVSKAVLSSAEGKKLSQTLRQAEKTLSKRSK
Briefly: Trypanosoma cruzi tyrosyl tRNA synthetase (TcYRS) _High Tyrosine SOP. Further: in the data most compounds retested in dose-response had high values. The test is classed as functional. Particulars: 30 µM.

Test [8] has as its target T4, Tyrosyl-tRNA synthetase, putative (Trypanosoma cruzi (strain CL Brener)). Briefly: Trypanosoma cruzi tyrosyl tRNA synthetase (TcYRS) SOP. The test is classed as functional. Particulars: 30 µM.
The target of test [9] is Chromo domain-containing protein 1 (Saccharomyces cerevisiae (strain ATCC 204508 / S288c) (Baker's yeast)) (UniProt P32657). Briefly: ScCHD-1 Enzyme Inhibition Assay. Further: in the data most compounds retested in dose-response had high values. The format is functional. Particulars: 30 µM.
Sequence of Chromo domain-containing protein 1 (Saccharomyces cerevisiae (strain ATCC 204508 / S288c) (Baker's yeast)) (P32657 whole entry, the tested form may be a part): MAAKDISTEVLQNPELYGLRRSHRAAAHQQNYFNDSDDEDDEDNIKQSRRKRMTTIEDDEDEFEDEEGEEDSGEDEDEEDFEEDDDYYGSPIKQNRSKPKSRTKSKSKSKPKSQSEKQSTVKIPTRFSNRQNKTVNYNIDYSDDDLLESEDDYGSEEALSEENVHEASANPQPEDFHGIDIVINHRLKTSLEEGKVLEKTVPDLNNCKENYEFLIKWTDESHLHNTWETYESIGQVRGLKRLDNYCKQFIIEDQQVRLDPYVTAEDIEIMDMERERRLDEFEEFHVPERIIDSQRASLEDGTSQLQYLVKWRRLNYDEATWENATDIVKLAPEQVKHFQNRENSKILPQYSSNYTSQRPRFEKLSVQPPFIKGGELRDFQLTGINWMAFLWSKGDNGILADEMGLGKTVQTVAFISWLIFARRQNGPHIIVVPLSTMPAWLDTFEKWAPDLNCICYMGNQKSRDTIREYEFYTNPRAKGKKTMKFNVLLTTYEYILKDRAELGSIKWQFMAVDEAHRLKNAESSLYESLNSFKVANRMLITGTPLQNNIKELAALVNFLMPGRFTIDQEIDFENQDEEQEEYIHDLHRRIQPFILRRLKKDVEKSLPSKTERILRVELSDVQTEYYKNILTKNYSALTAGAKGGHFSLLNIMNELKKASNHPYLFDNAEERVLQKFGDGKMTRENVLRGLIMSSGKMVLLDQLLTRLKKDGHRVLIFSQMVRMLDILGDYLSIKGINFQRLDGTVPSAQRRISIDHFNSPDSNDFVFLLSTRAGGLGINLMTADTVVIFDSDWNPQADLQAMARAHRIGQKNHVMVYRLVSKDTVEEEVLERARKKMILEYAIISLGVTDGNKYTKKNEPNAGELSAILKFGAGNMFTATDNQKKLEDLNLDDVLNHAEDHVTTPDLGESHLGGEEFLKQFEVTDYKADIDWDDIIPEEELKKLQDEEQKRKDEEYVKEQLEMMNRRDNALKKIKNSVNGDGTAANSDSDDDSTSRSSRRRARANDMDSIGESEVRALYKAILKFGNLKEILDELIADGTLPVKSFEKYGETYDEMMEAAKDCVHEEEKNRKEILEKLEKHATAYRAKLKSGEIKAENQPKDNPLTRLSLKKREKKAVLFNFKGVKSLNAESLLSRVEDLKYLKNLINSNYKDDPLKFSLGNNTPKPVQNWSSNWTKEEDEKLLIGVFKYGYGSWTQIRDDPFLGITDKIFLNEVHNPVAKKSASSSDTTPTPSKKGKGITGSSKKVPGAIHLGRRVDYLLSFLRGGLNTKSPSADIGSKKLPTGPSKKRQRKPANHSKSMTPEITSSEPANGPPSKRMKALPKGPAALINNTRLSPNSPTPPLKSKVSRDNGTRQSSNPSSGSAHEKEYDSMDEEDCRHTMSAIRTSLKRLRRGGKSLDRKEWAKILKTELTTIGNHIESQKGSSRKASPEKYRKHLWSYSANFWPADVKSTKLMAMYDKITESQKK

Sequence of Sialic acid-binding Ig-like lectin 9 (Homo sapiens) (Q9Y336 whole entry): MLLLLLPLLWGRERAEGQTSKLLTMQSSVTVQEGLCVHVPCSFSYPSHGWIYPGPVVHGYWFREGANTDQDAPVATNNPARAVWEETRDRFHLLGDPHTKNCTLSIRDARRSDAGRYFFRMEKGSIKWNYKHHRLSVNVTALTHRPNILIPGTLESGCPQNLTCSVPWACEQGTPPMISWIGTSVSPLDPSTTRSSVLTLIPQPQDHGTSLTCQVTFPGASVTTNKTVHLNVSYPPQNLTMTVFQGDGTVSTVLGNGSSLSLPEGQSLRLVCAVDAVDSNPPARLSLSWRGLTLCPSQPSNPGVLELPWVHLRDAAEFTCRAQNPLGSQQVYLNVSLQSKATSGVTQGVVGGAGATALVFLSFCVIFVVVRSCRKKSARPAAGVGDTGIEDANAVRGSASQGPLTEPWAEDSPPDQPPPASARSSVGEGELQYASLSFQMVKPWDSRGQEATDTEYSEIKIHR
Sequence of Protein translocase subunit SecA (Escherichia coli (strain K12)) (P10408 whole entry): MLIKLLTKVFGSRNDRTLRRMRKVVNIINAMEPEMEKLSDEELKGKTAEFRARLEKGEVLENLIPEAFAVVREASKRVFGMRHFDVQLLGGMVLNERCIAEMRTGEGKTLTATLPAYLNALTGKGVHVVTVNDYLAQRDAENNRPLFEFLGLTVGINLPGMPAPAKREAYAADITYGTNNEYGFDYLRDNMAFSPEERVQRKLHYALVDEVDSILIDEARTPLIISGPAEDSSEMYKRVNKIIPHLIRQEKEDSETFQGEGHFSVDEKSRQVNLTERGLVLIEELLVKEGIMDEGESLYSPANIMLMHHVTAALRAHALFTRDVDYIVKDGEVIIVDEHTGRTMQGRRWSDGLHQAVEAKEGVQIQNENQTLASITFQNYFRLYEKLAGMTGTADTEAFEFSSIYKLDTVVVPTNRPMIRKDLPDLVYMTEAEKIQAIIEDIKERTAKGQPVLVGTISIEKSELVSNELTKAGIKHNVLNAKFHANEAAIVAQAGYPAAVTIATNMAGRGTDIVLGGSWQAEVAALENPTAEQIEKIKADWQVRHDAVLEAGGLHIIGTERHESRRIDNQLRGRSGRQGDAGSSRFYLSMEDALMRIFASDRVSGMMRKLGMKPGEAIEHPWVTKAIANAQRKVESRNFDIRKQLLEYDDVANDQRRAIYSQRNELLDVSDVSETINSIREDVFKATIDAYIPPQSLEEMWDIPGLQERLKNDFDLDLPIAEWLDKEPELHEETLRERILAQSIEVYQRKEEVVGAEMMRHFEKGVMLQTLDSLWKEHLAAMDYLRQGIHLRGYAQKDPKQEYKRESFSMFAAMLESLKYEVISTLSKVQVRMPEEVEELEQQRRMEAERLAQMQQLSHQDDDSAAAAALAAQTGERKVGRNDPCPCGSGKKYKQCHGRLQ

With `CN(C)Cc1cnc2n1CCN(Cc1ccsc1)CC2`, the Percent Effect was -2.78% in [1]; 13.7% in test [2]; -4.83% in test [3]; 6.79% in test [4]; 2.98% with Trypanosoma cruzi; 1.2% in test [5]. The Percent Effect in test [6] was 13.4%; in the test listed under Homo sapiens, 6.89%; in test [7] it was 8.33%; in test [8], 11.1%; in test [9] it was -0.604%.
Regarding `Cc1cc(C)n(CC2CCCN2CC(=O)NC2CCOCC2)n1` (stereo unspecified), the Percent Effect in test [1] was -8.59%; in [2] it was 10.4%; in [3], 1.94%; in [4], 3.84%; in the test on Trypanosoma cruzi it was -3.93%; in [5] it was 2.13%. In addition, the Percent Effect in test [6] was 3.21%; in the test listed under Homo sapiens, -10%; in test [7] it was 1.94%; in test [8], 9.76%; in test [9] it was -3.99%.
Turning to `Cc1nc(C)c(CC(=O)Nc2ncc(C)s2)c(=O)[nH]1`, the Percent Effect is -0.904% in test [1]; 13.2% in test [2]; -1.41% in test [3]; 14.1% in test [4]; 1.5% in the test with Trypanosoma cruzi; -1.53% in test [5]. Moreover, the Percent Effect in test [6] is -2.51%; in the test listed under Homo sapiens it was -6.67%; in test [7], 5.39%; in test [8], 17.1%; in test [9], -5.26%.
With `CCCN1CCC(NC(=O)NCCc2nc(CC)c(C)s2)CC1`, the Percent Effect in [1] is -5.41%; in test [2] it was 5.41%; in [3], -6.84%; in test [4], 24.7%; in the test with Trypanosoma cruzi it was 4.1%; in test [5], 33.3%. Besides, the Percent Effect in test [6] is 8.54%; in the test filed under Homo sapiens, -11.4%; in [7], 9.9%; in [8], 13.4%; in test [9] it was -9.25%.
`O=C(c1ccsc1)N1CCc2c(COCc3ccncc3)cncc2C1`: the Percent Effect in test [1] is 0.395%; in [2], -8.22%; in test [3], 0.499%; in test [4], 1.44%; with Trypanosoma cruzi, -0.397%; in test [5], 1.2%. In addition, the Percent Effect in [6] is 10%; in the test filed under Homo sapiens it was 3.9%; in test [7], 3.12%; in test [8] it was 3.7%; in test [9], -0.158%.
In the case of `NC(=O)CC1CCN(C(=O)CCOc2ccc(Cl)cc2)CC1`, the Percent Effect was -3.65% in [1]; 10.5% in test [2]; 2.65% in [3]; 4.69% in [4]; 0.752% in the test on Trypanosoma cruzi; -4.6% in test [5]. For the same molecule, the Percent Effect was 8.19% in test [6]; 1.27% in the test listed under Homo sapiens; 6.37% in test [7]; 12.2% in [8]; -8.66% in [9].
As for `Cc1cnn(CCC(=O)N2CCN(c3ncccc3Cl)CC2)c1`, the Percent Effect in [1] is -2.22%; in test [2], 3.8%; in [3] it was 10.2%; in [4] it was 2%; in the test on Trypanosoma cruzi, -4.21%; in test [5], 1.94%. For the same molecule, the Percent Effect in test [6] was 10.3%; in the test listed under Homo sapiens, 18.8%; in test [7], 1.04%; in test [8], 2.53%; in test [9] it was -5.44%.
On to `CCn1nc(-c2ccccc2F)ccc1=O`, for which the Percent Effect in test [1] was -4.01%; in test [2], 0%; in test [3], -2.64%; in [4], -3.3%; in the test on Trypanosoma cruzi, -9.29%; in [5], -12.7%. In addition, the Percent Effect in test [6] was 4.55%; in the test listed under Homo sapiens, 11.8%; in [7] it was -1.07%; in [8] it was 8.64%; in [9], -2.39%.
On to `CCc1ccc(OCC(O)CN2CCC(O)CC2)cc1` (stereo unspecified), for which the Percent Effect in test [1] was -6.44%; in [2], -2.6%; in test [3], 5.75%; in test [4] it was -12.1%; with Trypanosoma cruzi it was -4.21%; in test [5] it was -1.05%. For the same molecule, the Percent Effect is 5.42% in test [6]; 11.1% in the test listed under Homo sapiens; -2.86% in test [7]; 0% in [8]; -19% in test [9].
Turning to `Cn1nc(CNC(=O)C2COc3ccccc3O2)cc1C1CC1` (stereo unspecified), the Percent Effect in [1] was -5.12%; in test [2] it was -2.6%; in test [3], 21.3%; in test [4], -1.75%; with Trypanosoma cruzi it was -3.85%; in test [5], -3.23%. In addition, the Percent Effect in [6] is 8.36%; in the test listed under Homo sapiens, 1.88%; in test [7], 0%; in test [8] it was -6.41%; in test [9], -1.13%.
Take `Cc1nc2c(c(C)c1CC(=O)NCc1cccc(C#N)c1)c(=O)[nH]n2C`: the Percent Effect was -4.87% in test [1]; 7.79% in test [2]; 6.32% in test [3]; 0.967% in test [4]; -4.21% with Trypanosoma cruzi; 1.9% in [5]. For the same molecule, the Percent Effect was 1.05% in test [6]; 31.2% in the test listed under Homo sapiens; 2.86% in test [7]; 11.8% in test [8]; -1.91% in test [9].
